# The full data set covers some 21,000 targets. This sample favours those with the largest changes.
# Compound: Cc1cc(ccc1-c1ccccc1)C(=O)N1CCCN(CC1)C(=O)CCl [compound 10]
# Test: probe-labelled cysteine peptide fold change vs DMSO (competition) (log2 fold change); higher = less target engagement (more negative = stronger competition)
# Settings: THP-1, incubation time: 4 h
# 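Further: competitive profiling in live THP-1 cells: cysteine peptides tagged with an iodoacetamide desthiobiotin (IA-DTB) probe, intensity after compound treatment relative to DMSO-treated cells.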
# Sequence of UniProt Q9Y4W6 (Q9Y4W6 whole entry, looked up): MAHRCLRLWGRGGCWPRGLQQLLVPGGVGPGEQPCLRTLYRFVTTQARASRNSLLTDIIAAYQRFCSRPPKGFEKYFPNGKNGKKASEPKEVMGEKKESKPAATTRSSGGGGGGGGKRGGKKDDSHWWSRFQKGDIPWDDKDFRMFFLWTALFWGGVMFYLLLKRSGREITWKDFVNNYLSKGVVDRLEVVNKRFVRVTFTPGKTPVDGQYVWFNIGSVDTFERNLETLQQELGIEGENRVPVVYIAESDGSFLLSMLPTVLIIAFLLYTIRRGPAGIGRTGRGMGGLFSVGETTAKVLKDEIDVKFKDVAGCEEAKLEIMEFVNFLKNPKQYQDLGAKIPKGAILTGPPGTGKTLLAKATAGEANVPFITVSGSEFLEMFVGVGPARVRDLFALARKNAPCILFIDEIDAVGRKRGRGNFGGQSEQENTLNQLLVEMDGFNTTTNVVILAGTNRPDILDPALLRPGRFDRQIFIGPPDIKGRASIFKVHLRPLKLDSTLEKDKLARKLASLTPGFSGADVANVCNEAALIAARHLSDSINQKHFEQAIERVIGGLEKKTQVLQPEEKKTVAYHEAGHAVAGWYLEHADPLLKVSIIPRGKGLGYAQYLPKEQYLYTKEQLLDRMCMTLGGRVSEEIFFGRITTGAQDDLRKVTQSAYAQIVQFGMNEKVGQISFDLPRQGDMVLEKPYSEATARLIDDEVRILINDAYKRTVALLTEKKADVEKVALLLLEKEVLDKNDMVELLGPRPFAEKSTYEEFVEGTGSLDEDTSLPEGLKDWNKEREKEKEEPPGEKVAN
# Sequence of UniProt O14983 (O14983 whole entry, looked up): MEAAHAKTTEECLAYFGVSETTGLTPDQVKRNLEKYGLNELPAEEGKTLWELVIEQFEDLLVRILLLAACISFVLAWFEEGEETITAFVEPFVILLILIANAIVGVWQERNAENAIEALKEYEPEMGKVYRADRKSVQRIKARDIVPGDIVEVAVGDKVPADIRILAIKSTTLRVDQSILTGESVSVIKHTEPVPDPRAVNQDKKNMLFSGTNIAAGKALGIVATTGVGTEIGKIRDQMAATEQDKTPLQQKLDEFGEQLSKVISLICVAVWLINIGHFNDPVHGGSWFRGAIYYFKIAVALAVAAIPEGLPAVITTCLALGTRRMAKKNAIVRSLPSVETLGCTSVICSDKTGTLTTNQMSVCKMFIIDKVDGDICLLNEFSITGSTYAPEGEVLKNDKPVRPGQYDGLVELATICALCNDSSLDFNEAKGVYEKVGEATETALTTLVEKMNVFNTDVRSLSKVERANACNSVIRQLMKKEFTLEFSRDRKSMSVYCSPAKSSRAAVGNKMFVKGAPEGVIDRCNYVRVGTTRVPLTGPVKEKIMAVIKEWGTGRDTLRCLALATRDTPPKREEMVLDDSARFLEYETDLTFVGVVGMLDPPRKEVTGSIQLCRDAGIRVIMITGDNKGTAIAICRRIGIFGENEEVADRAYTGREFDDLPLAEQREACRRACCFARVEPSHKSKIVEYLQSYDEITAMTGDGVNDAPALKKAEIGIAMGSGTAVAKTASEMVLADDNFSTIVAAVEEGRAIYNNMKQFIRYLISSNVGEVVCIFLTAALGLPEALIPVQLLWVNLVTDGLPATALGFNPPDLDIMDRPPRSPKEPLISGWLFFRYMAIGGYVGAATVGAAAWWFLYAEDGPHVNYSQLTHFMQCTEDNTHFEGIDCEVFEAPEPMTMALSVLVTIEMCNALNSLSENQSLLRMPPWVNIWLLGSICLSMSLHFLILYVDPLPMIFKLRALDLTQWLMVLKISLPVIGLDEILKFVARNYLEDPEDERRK
# Sequence of UniProt O00170 (O00170 whole entry, looked up): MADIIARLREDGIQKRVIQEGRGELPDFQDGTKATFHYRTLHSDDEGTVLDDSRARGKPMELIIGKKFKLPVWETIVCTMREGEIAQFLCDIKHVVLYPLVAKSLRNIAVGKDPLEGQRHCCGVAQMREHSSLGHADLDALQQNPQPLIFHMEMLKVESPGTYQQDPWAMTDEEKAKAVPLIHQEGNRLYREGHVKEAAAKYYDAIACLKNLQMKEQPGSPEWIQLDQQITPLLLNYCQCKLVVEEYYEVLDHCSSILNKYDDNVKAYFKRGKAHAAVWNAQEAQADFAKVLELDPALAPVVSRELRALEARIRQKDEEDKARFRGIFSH
# Sequence of UniProt Q6ULP2 (Q6ULP2 whole entry, looked up): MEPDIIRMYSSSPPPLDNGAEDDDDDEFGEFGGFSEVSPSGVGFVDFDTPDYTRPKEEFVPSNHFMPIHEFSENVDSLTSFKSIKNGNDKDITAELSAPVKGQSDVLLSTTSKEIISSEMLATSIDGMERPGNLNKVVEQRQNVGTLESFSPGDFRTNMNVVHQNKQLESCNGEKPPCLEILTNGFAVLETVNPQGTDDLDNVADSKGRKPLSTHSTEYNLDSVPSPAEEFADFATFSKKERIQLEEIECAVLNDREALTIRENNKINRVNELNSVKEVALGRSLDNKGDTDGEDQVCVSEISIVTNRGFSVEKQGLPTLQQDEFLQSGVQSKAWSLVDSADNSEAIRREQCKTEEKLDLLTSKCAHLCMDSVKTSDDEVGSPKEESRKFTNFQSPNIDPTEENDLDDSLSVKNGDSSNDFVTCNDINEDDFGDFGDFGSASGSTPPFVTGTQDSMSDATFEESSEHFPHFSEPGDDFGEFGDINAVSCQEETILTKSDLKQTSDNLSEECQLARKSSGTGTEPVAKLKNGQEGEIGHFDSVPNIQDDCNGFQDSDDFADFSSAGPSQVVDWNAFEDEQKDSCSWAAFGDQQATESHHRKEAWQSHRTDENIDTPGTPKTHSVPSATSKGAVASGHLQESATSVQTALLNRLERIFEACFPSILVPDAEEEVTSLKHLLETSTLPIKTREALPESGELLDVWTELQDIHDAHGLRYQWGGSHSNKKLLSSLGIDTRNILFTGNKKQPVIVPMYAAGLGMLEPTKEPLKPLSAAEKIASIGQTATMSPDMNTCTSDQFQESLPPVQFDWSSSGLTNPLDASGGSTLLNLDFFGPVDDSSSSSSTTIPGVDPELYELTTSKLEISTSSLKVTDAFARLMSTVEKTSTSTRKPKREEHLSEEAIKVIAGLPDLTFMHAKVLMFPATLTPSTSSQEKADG
# Sequence of UniProt P21281 (P21281 whole entry, looked up): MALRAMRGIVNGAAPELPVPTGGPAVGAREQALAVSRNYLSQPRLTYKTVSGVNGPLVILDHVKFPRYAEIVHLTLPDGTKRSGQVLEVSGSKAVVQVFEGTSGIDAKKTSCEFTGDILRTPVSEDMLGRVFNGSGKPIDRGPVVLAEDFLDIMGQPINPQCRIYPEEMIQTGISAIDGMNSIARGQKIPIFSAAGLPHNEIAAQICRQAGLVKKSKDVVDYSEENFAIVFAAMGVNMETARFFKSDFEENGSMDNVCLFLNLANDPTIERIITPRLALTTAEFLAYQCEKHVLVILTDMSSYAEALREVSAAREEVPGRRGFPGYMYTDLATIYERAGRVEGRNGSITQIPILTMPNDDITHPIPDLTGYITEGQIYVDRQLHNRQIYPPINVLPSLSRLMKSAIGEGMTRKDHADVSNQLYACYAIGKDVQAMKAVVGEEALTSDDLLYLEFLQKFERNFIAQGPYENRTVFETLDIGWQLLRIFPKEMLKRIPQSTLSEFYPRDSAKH
# Sequence of UniProt P54259 (P54259 whole entry): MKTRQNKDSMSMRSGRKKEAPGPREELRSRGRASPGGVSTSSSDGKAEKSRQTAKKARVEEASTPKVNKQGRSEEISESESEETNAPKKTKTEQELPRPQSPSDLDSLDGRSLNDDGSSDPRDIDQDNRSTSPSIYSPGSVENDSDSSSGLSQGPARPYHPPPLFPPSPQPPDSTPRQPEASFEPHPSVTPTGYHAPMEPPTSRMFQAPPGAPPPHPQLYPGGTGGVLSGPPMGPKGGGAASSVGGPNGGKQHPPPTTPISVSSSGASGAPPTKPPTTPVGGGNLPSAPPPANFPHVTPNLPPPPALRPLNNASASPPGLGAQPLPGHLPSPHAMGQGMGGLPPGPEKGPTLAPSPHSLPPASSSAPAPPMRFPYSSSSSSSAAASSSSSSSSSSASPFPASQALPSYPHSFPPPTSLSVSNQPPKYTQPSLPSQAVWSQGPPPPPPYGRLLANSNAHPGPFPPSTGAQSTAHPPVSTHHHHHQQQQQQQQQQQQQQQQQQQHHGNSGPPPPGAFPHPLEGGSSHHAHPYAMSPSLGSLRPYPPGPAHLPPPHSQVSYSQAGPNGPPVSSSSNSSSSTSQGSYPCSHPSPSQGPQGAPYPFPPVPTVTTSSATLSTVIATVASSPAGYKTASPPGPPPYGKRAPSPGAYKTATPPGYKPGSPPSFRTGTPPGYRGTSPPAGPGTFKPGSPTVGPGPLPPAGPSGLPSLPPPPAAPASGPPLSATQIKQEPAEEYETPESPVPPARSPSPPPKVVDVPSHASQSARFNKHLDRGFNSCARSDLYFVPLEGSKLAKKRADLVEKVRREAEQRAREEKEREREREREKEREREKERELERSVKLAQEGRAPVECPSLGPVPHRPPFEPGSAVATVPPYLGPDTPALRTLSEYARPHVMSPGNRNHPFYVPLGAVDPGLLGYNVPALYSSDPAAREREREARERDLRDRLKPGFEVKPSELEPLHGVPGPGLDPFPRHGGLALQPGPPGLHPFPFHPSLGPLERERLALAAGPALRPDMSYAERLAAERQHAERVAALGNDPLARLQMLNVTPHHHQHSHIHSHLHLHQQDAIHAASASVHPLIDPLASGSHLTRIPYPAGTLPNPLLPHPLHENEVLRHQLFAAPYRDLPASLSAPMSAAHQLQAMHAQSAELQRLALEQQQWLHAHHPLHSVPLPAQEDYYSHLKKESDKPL
Target,probe-labelled cysteine peptide fold change (10 µM),probe-labelled cysteine peptide fold change (50 µM)
AGL_P35573_486_ELICWGDSVK (UniProt P35573),0.0938,0.033
AP1G1_O43747_392_ELLYFLDSCEPEFK (UniProt O43747),0.183,0.273
ARRB2_P32121_126_KLGQHAHPFFFTIPQNLPCSVTLQPGPEDTGK (UniProt P32121),-0.12,-0.146
AGL_P35573_767_EVPQMCIPGKIEEVVLEAR (UniProt P35573),-0.292,-0.537
ALDH9A1_P49189_355_VLCGGDIYVPEDPK (UniProt P49189),-0.105,0.0431
ARHGAP44_Q17R89_193_ADALREEMEEAANRVEICR (UniProt Q17R89),-0.0472,-0.212
ADAM10_O14672_222_NTCQLYIQTDHLFFK (UniProt O14672),0.033,0.208
ADAM9_Q13443_539_DCFIEVNSK (UniProt Q13443),-0.0729,-0.137
ANKRD11_Q6UB99_1339_ESACLPEK (UniProt Q6UB99),-0.0313,-0.174
ARHGEF7_Q14155_490_TLGNVTYMSQVLIQCAGSEEK (UniProt Q14155),-0.204,-1.18
ATRX_P46100_235_WCAEGGNLICCDFCHNAFCK (UniProt P46100),0.0337,-0.0739
ATP2B1_P20020_547_TECALLGLLLDLKR (UniProt P20020),-0.138,-0.507
ATM_Q13315_2770_SGVLEWCTGTVPIGEFLVNNEDGAHKR (UniProt Q13315),0.0886,-0.152
AIP_O00170_122_HCCGVAQMR (UniProt O00170),-0.267,-2.09
ALAD_P13716_75_CVLIFGVPSR (UniProt P13716),0.166,0.185
ATN1_P54259_851_APVECPSLGPVPHRPPFEPGSAVATVPPYLGPDTPALR (UniProt P54259),-0.143,-0.422
ANLN_Q9NQW6_1037_INLANCTSR (UniProt Q9NQW6),-0.121,-0.171
ANKRD50_Q9ULJ7_113_QALAFHFCK (UniProt Q9ULJ7),1.31,1.7
ATP13A1_Q9HD20_410_ATTGLKPVDSGCVAYVLR (UniProt Q9HD20),0.133,0.0894
AFG3L2_Q9Y4W6_313_DVAGCEEAKLEIMEFVNFLK (UniProt Q9Y4W6),-0.324,-0.391
ACSL4_O60488_420_GYDAPLCNLLLFKK (UniProt O60488),-0.291,-1.12
ATP2A1_O14983_349_SLPSVETLGCTSVICSDK (UniProt O14983),-0.0681,-0.0742
AKR1B1_P15121_304_VCALLSCTSHK (UniProt P15121),-0.547,-2.08
ATP6V0A1_Q93050_58_RCEEMDR (UniProt Q93050),0.102,0.183
AFTPH_Q6ULP2_659_IFEACFPSILVPDAEEEVTSLK (UniProt Q6ULP2),0.0219,-0.0706
ADAR_P55265_851_CFNTLTNSFQPSLLGR (UniProt P55265),-0.0671,0.166
ATP6V1B2_P21281_425_DHADVSNQLYACYAIGK (UniProt P21281),0.162,0.207

# Source: the supplement of paper PMC12067093, “Discovery and optimisation of a covalent ligand for TRIM25 and its application to targeted protein ubiquitination” (Chemical Science, 2025)
